Results from PubChem BioAssay.
Calls of active or inactive are those of the source.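 How the source made its calls, unless noted: active means inhibition of the reporter signal at or above 50%; inactive means inhibition below 50%.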

Experiments:
[1] = inhibitors of TNFa-induced NFkB p65 translocation, primary screen, imaging, HUVEC, MLSMR starter and 10KST1 sets (AID 438;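 active means inhibition above 20% together with a positive visual image hit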;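 further: compound added about 3h40 before a 20 min TNFalpha stimulation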;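 on inhibition: signal is the nuclear over cytoplasmic p65 intensity ratio per well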); details: HUVEC TNFa-induced p65 nuclear translocation; cell count: measured here: nuclei count (cytotoxicity indicator), at 2.08 µM; inhibition: at 2 µM, stronger effect = higher value, 0% TNFa-plus-vehicle, 100% no-TNFa wells
[2] = inhibitors of mutant huntingtin aggregation, primary screen, imaging, exon1htt(103Q)mCFP cells, high-content imaging (AID 483;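 active means visual image review flags a hit and inhibition of aggregation exceeds 20%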;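 further: compound exposure lasted 3 days before fixation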;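 on nuclei count: percent of the per-plate median nuclei count of sample wells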); details: exon1htt(103Q)mCFP cell line, aggregate imaging, at 2 µM; inhibition of aggregation: stronger effect = higher value; nuclei count: measured here: cell count, toxicity
[3] = inhibitors of E-selectin induction by TNFa, primary screen, imaging, HUVEC, immunofluorescence, MLSMR starter and 10KST1 sets (AID 487;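 active means visually confirmed hit in the image check and inhibition above 20%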;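 on inhibition: signal is fraction of cell area covered by stained E-selectin grains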;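 on nuclei count: 100% = median nuclei count of all wells on the same plate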); details: HUVEC TNFalpha-induced E-selectin immunofluorescence imaging, at 2 µM; inhibition: stronger effect = higher value; nuclei count: measured here: cell number, toxicity
[4] = biological target: Voltage-gated potassium channel subunit beta-2 (Rattus norvegicus) (UniProt P62483); experiment: KvBeta enzyme negative modulators, primary screen, biochemical, NADPH fluorescence (AID 622;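 active means fluorescence slope higher than the sample average by over 3 SD, cut at about -0.22 in these data, passing the limit was not always enough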;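 further: slope of raw intensity against log time taken from 70 to 1610 s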); details: recombinant KvBeta, 4-cyanobenzaldehyde reduction, at 10 µM, stronger effect = higher value
[5] = biological target: Voltage-gated potassium channel subunit beta-2 (Rattus norvegicus) (UniProt P62483); experiment: KvBeta positive modulators, primary screen, biochemical, NADPH fluorescence (AID 623;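 active means NADPH fluorescence slope more negative than the mean of all samples by about 3 SD, 99.7% confidence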;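 further: fluorescence intensity change per second fitted from 20 to 320 s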); details: Recombinant KvBeta, NADPH fluorescence decrease slope, 10 min; at 10 µM; stronger effect = lower value
[6] = biological target: Alpha-2C adrenergic receptor (Homo sapiens) (UniProt P18825); experiment: modulators of alpha2C/GIRK thallium flux, primary screen, cell-based, HEK293 alpha2C/GIRK1/2 (AID 624;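 active means fluorescence slope after compound addition differing from the mean of all screened samples at 99.7% confidence, in either direction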;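 further: slope of fluorescence ratio to pre-addition baseline per second over 15 to 24 s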); details: thallium flux BTC fluorescence, at 10 µM, actives lie on both sides
[7] = inhibitors of Sendai virus-induced IRF3 signaling, primary screen, TLR/RLR signaling modifier project, cell-based, Sendai virus stimulus, luciferase, 10K MLSCN set (AID 602276;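 active means inhibition at or above 50% at 10 µM; inactive means inhibition below 50%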;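 further: firefly luciferase from ISG56 promoter only with Renilla not read in this screen; 0% = Sendai virus plus DMSO and 100% = medium plus DMSO without virus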); details: HEK293 RL24 IRF3 luciferase reporter, at 10 µM, stronger effect = higher value
[8] = inhibitors of poly I:C-induced TLR3 signaling, primary screen, cell-based, poly I:C stimulus, luciferase, 10K MLSCN set (AID 602277); details: HEK293-TLR3 RL24 IRF3 luciferase reporter, at 10 µM, stronger effect = higher value

Alpha-2C adrenergic receptor (Homo sapiens), sequence (P18825 whole entry, looked up): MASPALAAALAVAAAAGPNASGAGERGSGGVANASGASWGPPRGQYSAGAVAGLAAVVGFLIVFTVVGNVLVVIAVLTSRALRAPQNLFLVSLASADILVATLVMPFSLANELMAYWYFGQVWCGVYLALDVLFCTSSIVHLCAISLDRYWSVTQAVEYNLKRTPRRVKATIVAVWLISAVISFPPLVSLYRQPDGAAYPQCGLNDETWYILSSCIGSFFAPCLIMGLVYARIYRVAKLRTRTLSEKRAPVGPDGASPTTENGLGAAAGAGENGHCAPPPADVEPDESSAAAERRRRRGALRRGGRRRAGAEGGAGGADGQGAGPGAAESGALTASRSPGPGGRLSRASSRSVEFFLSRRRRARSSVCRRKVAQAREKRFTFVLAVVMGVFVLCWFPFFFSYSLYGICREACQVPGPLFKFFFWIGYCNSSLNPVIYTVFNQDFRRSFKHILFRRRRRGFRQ
Voltage-gated potassium channel subunit beta-2 (Rattus norvegicus), sequence (P62483 whole entry, looked up): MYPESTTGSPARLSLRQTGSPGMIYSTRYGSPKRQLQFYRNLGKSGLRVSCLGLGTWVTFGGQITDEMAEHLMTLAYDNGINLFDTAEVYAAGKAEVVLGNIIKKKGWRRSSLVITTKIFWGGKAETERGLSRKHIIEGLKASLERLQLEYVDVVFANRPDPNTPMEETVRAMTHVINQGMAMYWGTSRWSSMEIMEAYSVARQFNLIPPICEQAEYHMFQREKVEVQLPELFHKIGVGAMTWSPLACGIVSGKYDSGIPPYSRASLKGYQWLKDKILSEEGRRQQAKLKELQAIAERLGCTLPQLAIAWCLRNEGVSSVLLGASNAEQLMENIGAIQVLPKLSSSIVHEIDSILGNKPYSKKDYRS

| Compound | cell count [1] | inhibition [1] | inhibition of aggregation [2] | nuclei count [2] [%] | inhibition [3] | nuclei count [3] [%] | fluorescence slope [4] | NADPH fluorescence slope [5] | slope [6] | inhibition [7] | inhibition [8] |
| --- | --- | --- | --- | --- | --- | --- | --- | --- | --- | --- | --- |
| Cc1ccc(-c2cc(C(=O)NCCN3CCOCC3)no2)cc1 | 605 | 1.9% (inactive) | 41.6% (inactive) | 69.9 | -4% (inactive) | 101 | -0.452 (inactive) | 8.4e-05 (inactive) | 0.0051 (inactive) | -29.5% (inactive) | -36.6% (inactive) |
| O=C(O)CC1NC(=O)N(c2ccccc2)C1=O (centres undefined) | 540 | -4.6% (inactive) | 5.1% (inactive) | 95.5 | -106% (inactive) | 114 | -0.599 (inactive) | 1.8e-06 (inactive) | 0.00411 (inactive) | 16.4% (inactive) | 21.9% (inactive) |
| COc1ccccc1OCCCCNCCO | 493 | 9.1% (inactive) | -4.6% (inactive) | 103 | -80.3% (inactive) | 130 | -0.434 (inactive) | -3.7e-05 (inactive) | 0.00597 (inactive) | 1.66% (inactive) | 25.1% (inactive) |
| CC1=C(C(=O)OCc2ccccc2)C(c2ccco2)n2ncnc2N1 (centres undefined) | 811 | -2.8% (inactive) | 7% (inactive) | 117 | -31.8% (inactive) | 109 | -0.595 (inactive) | 4.7e-06 (inactive) | 0.00658 (inactive) | 9.4% (inactive) | 25.1% (inactive) |
| Cc1nc2sc(C(c3ccccc3)N3CCN(c4ccccc4F)CC3)c(O)n2n1 (centres undefined) | 305 | -1% (inactive) | -6.7% (inactive) | 83.6 | 8.6% (inactive) | 91.8 | -0.437 (inactive) | 0.000106 (inactive) | 0.00618 (inactive) | 5.03% (inactive) | 5.62% (inactive) |
| CC(=O)NCc1nc2ccccc2n1C(C)C | 518 | 13% (inactive) | 15.8% (inactive) | 110 | 6.4% (inactive) | 119 | -0.575 (inactive) | -3.7e-05 (inactive) | 0.00817 (inactive) | 7.73% (inactive) | 21.5% (inactive) |
| Cc1ccc(CNC(=O)COC(=O)c2c(C)noc2C)cc1 | 581 | 6.9% (inactive) | 23.2% (inactive) | 89.7 | 46% (inactive) | 57.1 | -0.449 (inactive) | -4.4e-05 (inactive) | 0.00349 (inactive) | -1.51% (inactive) | 16.4% (inactive) |
| CCOc1ccc(NC(=O)CSc2nnc(COc3c(C)cccc3C)o2)cc1 | 577 | 7.3% (inactive) | -15% (inactive) | 116 | -13.1% (inactive) | 115 | -0.567 (inactive) | -1.4e-05 (inactive) | 0.00747 (inactive) | 6.58% (inactive) | 30.3% (inactive) |
| CC(C)N(C(=O)N1CCC(c2nc(-c3ccncc3)no2)CC1)C(C)C | 653 | -7.5% (inactive) | 8.3% (inactive) | 102 | -95.9% (inactive) | 106 | -0.354 (inactive) | -3.3e-05 (inactive) | 0.00413 (inactive) | 0.899% (inactive) | -5.83% (inactive) |
| Cc1ccc(NC(=O)CSc2nnc(Cc3cccn3C)n2-c2ccc(F)cc2)cc1 | 562 | 12.9% (inactive) | -6.4% (inactive) | 98.7 | -118% (inactive) | 91.3 | -0.586 (inactive) | -2.1e-06 (inactive) | 0.00658 (inactive) | 8.62% (inactive) | 23.7% (inactive) |
| COc1ccc(CCNC(=O)C2=COCCO2)cc1 | 596 | 4.2% (inactive) | 51.2% (active) | 90.3 | 53.6% (active) | 99.1 | -0.545 (inactive) | -2.9e-05 (inactive) | 0.00546 (inactive) | -14.5% (inactive) | -26.2% (inactive) |
| CCOC(=O)N1CCC(N(C(=O)Nc2cccc(OC)c2)C(C)CC)CC1 (centres undefined) | 534 | -4.4% (inactive) | -16.1% (inactive) | 44 | -60.6% (inactive) | 98.9 | -0.513 (inactive) | -3.9e-05 (inactive) | 0.00561 (inactive) | 12.2% (inactive) | 11.5% (inactive) |
| CCOC(=O)c1c(C)[nH]c(C(=O)COC(=O)C2CC2C)c1C (centres undefined) | 378 | 0.3% (inactive) | -161% (inactive) | 1.8 | -20.9% (inactive) | 125 | -0.504 (inactive) | -5.4e-05 (inactive) | 0.00548 (inactive) | -45.3% (inactive) | -115% (inactive) |
| COc1ccccc1NC(=O)Cc1noc(CSc2cc(C)c3ccccc3n2)n1 | 572 | -12.8% (inactive) | 25.7% (inactive) | 81.6 | -160% (inactive) | 95.9 | -0.337 (inactive) | -5.3e-05 (inactive) | 0.00168 (inactive) | 6.32% (inactive) | -8.68% (inactive) |
